Measured values reported in the supplement of paper PMC6992640.
Structures can show the parent of a compound that is named as a salt.

System: UCD52 (cells of a triple-negative basal-like breast cancer xenograft)
Test: cell viability of combination (% of vehicle); higher = less cytotoxic
Conditions: 1 µM; 72 h; partner dose: 10 nM
Experimental: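 PDX cells were treated for 72 h with each drug at 1 µM plus carfilzomib (10 nM; 100 nM for WHIM2). Luciferase viability is expressed as percent of vehicle.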

Row | SMILES | cell viability of combination
1 | COc1cccc2c1C(=O)c1c(O)c3c(c(O)c1C2=O)CC(O)(C(=O)CO)CC3OC1CC(N)C(O)C(C)O1 (centres undefined) [Doxorubicin] + CC(C)C[C@H](NC(=O)[C@H](CCc1ccccc1)NC(=O)CN1CCOCC1)C(=O)N[C@@H](Cc1ccccc1)C(=O)N[C@@H](CC(C)C)C(=O)[C@@]1(C)CO1 [Carfilzomib] | 28.3
2 | Oc1c(Cl)cc(Cl)c2cccnc12 [Chloroxine] + CC(C)C[C@H](NC(=O)[C@H](CCc1ccccc1)NC(=O)CN1CCOCC1)C(=O)N[C@@H](Cc1ccccc1)C(=O)N[C@@H](CC(C)C)C(=O)[C@@]1(C)CO1 [Carfilzomib] | 62.4
3 | C=C1C(=CC=C2CCCC3(C)C2CCC3C(C)C=CC(C)C(C)C)CC(O)CC1O (centres undefined) [Doxercalciferol] + CC(C)C[C@H](NC(=O)[C@H](CCc1ccccc1)NC(=O)CN1CCOCC1)C(=O)N[C@@H](Cc1ccccc1)C(=O)N[C@@H](CC(C)C)C(=O)[C@@]1(C)CO1 [Carfilzomib] | 44
4 | COC(=O)NC(C(=O)NC(Cc1ccccc1)C(O)CN(Cc1ccc(-c2ccccn2)cc1)NC(=O)C(NC(=O)OC)C(C)(C)C)C(C)(C)C (centres undefined) [Atazanavir] + CC(C)C[C@H](NC(=O)[C@H](CCc1ccccc1)NC(=O)CN1CCOCC1)C(=O)N[C@@H](Cc1ccccc1)C(=O)N[C@@H](CC(C)C)C(=O)[C@@]1(C)CO1 [Carfilzomib] | 63.2
5 | COc1ccc2c(O[C@H]3CC4C(=O)N(C)CCCC/C=C\[C@H]5C[C@@]5(C(=O)NS(=O)(=O)C5CC5)NC(=O)[C@@H]4C3)cc(-c3nc(C(C)C)cs3)nc2c1C (some centres undefined) [Simeprevir] + CC(C)C[C@H](NC(=O)[C@H](CCc1ccccc1)NC(=O)CN1CCOCC1)C(=O)N[C@@H](Cc1ccccc1)C(=O)N[C@@H](CC(C)C)C(=O)[C@@]1(C)CO1 [Carfilzomib] | 62.5
6 | Clc1ccc(C(Cn2ccnc2)OCc2ccc(Sc3ccccc3)cc2)c(Cl)c1.O=[N+]([O-])O (centres undefined) [Fenticonazole Nitrate] + CC(C)C[C@H](NC(=O)[C@H](CCc1ccccc1)NC(=O)CN1CCOCC1)C(=O)N[C@@H](Cc1ccccc1)C(=O)N[C@@H](CC(C)C)C(=O)[C@@]1(C)CO1 [Carfilzomib] | 65.2
7 | COc1cc(C(=O)O)ccc1NC(=O)C1NC(CC(C)(C)C)C(C#N)(c2ccc(Cl)cc2F)C1c1cccc(Cl)c1F (centres undefined) + CC(C)C[C@H](NC(=O)[C@H](CCc1ccccc1)NC(=O)CN1CCOCC1)C(=O)N[C@@H](Cc1ccccc1)C(=O)N[C@@H](CC(C)C)C(=O)[C@@]1(C)CO1 [Carfilzomib] | 62.7
8 | C=C1C(=CC=C2CCCC3(C)C2CCC3C(C)CCCC(C)C)CC(O)CC1O (centres undefined) [Alfacalcidol] + CC(C)C[C@H](NC(=O)[C@H](CCc1ccccc1)NC(=O)CN1CCOCC1)C(=O)N[C@@H](Cc1ccccc1)C(=O)N[C@@H](CC(C)C)C(=O)[C@@]1(C)CO1 [Carfilzomib] | 41
9 | CNCCC(Oc1ccc(C(F)(F)F)cc1)c1ccccc1.Cl (centres undefined) [Fluoxetine HCl] + CC(C)C[C@H](NC(=O)[C@H](CCc1ccccc1)NC(=O)CN1CCOCC1)C(=O)N[C@@H](Cc1ccccc1)C(=O)N[C@@H](CC(C)C)C(=O)[C@@]1(C)CO1 [Carfilzomib] | 52.6
10 | COc1nc2ccc(Br)cc2cc1[C@@H](c1ccccc1)[C@@](O)(CCN(C)C)c1cccc2ccccc12 [Bedaquiline fumarate] + CC(C)C[C@H](NC(=O)[C@H](CCc1ccccc1)NC(=O)CN1CCOCC1)C(=O)N[C@@H](Cc1ccccc1)C(=O)N[C@@H](CC(C)C)C(=O)[C@@]1(C)CO1 [Carfilzomib] | 68.8
11 | CC(C)c1nc(N(C)S(C)(=O)=O)nc(-c2ccc(F)cc2)c1C=CC(O)CC(O)CC(=O)[O-].CC(C)c1nc(N(C)S(C)(=O)=O)nc(-c2ccc(F)cc2)c1C=CC(O)CC(O)CC(=O)[O-].[Ca+2] (centres undefined) [Rosuvastatin Calcium] + CC(C)C[C@H](NC(=O)[C@H](CCc1ccccc1)NC(=O)CN1CCOCC1)C(=O)N[C@@H](Cc1ccccc1)C(=O)N[C@@H](CC(C)C)C(=O)[C@@]1(C)CO1 [Carfilzomib] | 67.7
12 | CC(=O)c1cc2c(o1)C(=O)c1ccccc1C2=O [Napabucasin] + CC(C)C[C@H](NC(=O)[C@H](CCc1ccccc1)NC(=O)CN1CCOCC1)C(=O)N[C@@H](Cc1ccccc1)C(=O)N[C@@H](CC(C)C)C(=O)[C@@]1(C)CO1 [Carfilzomib] | 15.7
13 | CC(C)C(=O)OCC(=O)[C@@]12O[C@H](C3CCCCC3)O[C@@H]1C[C@H]1[C@@H]3CCC4=CC(=O)C=C[C@]4(C)[C@H]3[C@@H](O)C[C@@]12C [Ciclesonide] + CC(C)C[C@H](NC(=O)[C@H](CCc1ccccc1)NC(=O)CN1CCOCC1)C(=O)N[C@@H](Cc1ccccc1)C(=O)N[C@@H](CC(C)C)C(=O)[C@@]1(C)CO1 [Carfilzomib] | 88.6
14 | CCOc1nc2cccc(C(=O)OC(C)OC(=O)OC3CCCCC3)c2n1Cc1ccc(-c2ccccc2-c2nn[nH]n2)cc1 (centres undefined) [Candesartan Cilexetil] + CC(C)C[C@H](NC(=O)[C@H](CCc1ccccc1)NC(=O)CN1CCOCC1)C(=O)N[C@@H](Cc1ccccc1)C(=O)N[C@@H](CC(C)C)C(=O)[C@@]1(C)CO1 [Carfilzomib] | 61.4
15 | CCCCCOc1ccc(-c2ccc(-c3ccc(C(=O)N[C@H]4C[C@@H](O)[C@@H](O)NC(=O)[C@@H]5[C@@H](O)[C@@H](C)CN5C(=O)[C@H]([C@@H](C)O)NC(=O)[C@H]([C@H](O)[C@@H](O)c5ccc(O)cc5)NC(=O)[C@@H]5C[C@@H](O)CN5C(=O)[C@H]([C@@H](C)O)NC4=O)cc3)cc2)cc1 [Anidulafungin] + CC(C)C[C@H](NC(=O)[C@H](CCc1ccccc1)NC(=O)CN1CCOCC1)C(=O)N[C@@H](Cc1ccccc1)C(=O)N[C@@H](CC(C)C)C(=O)[C@@]1(C)CO1 [Carfilzomib] | 60
16 | CC(C)(C)NC(=O)C1CC2CCCCC2CN1CC(O)C(Cc1ccccc1)NC(=O)C(CC(N)=O)NC(=O)c1ccc2ccccc2n1.CS(=O)(=O)O (centres undefined) [Saquinavir mesylate] + CC(C)C[C@H](NC(=O)[C@H](CCc1ccccc1)NC(=O)CN1CCOCC1)C(=O)N[C@@H](Cc1ccccc1)C(=O)N[C@@H](CC(C)C)C(=O)[C@@]1(C)CO1 [Carfilzomib] | 60.2
17 | CC1=CC(=O)c2ccccc2C1=O [Menadione] + CC(C)C[C@H](NC(=O)[C@H](CCc1ccccc1)NC(=O)CN1CCOCC1)C(=O)N[C@@H](Cc1ccccc1)C(=O)N[C@@H](CC(C)C)C(=O)[C@@]1(C)CO1 [Carfilzomib] | 62
18 | CC[C@H](C)[C@H]1O[C@]2(CC[C@@H]1C)C[C@@H]1C[C@@H](C/C=C(\C)[C@@H](O[C@H]3C[C@H](OC)[C@@H](O[C@H]4C[C@H](OC)[C@@H](O)[C@H](C)O4)[C@H](C)O3)[C@@H](C)/C=C/C=C3\CO[C@@H]4[C@H](O)C(C)=C[C@@H](C(=O)O1)[C@]34O)O2 [Ivermectin] + CC(C)C[C@H](NC(=O)[C@H](CCc1ccccc1)NC(=O)CN1CCOCC1)C(=O)N[C@@H](Cc1ccccc1)C(=O)N[C@@H](CC(C)C)C(=O)[C@@]1(C)CO1 [Carfilzomib] | 43
19 | CN1CCN(CCOc2cc(OC3CCOCC3)c3c(Nc4c(Cl)ccc5c4OCO5)ncnc3c2)CC1 [Saracatinib (AZD0530)] + CC(C)C[C@H](NC(=O)[C@H](CCc1ccccc1)NC(=O)CN1CCOCC1)C(=O)N[C@@H](Cc1ccccc1)C(=O)N[C@@H](CC(C)C)C(=O)[C@@]1(C)CO1 [Carfilzomib] | 39.3
20 | CC1(C)Cc2c(-c3ccccc3)c(-c3ccc(Cl)cc3)c(CC(=O)O)n2C1 [Licofelone] + CC(C)C[C@H](NC(=O)[C@H](CCc1ccccc1)NC(=O)CN1CCOCC1)C(=O)N[C@@H](Cc1ccccc1)C(=O)N[C@@H](CC(C)C)C(=O)[C@@]1(C)CO1 [Carfilzomib] | 64.7
21 | Cl.Fc1ccc(C2CCNCC2COc2ccc3c(c2)OCO3)cc1 (centres undefined) [Paroxetine HCl] + CC(C)C[C@H](NC(=O)[C@H](CCc1ccccc1)NC(=O)CN1CCOCC1)C(=O)N[C@@H](Cc1ccccc1)C(=O)N[C@@H](CC(C)C)C(=O)[C@@]1(C)CO1 [Carfilzomib] | 54.7
22 | O=C(O)c1cc(O)c(O)c(O)c1 [Gallic acid] + CC(C)C[C@H](NC(=O)[C@H](CCc1ccccc1)NC(=O)CN1CCOCC1)C(=O)N[C@@H](Cc1ccccc1)C(=O)N[C@@H](CC(C)C)C(=O)[C@@]1(C)CO1 [Carfilzomib] | 60.9
23 | O=C(NC1CCN(CCCCC2(C(=O)NCC(F)(F)F)c3ccccc3-c3ccccc32)CC1)c1ccccc1-c1ccc(C(F)(F)F)cc1 [Lomitapide] + CC(C)C[C@H](NC(=O)[C@H](CCc1ccccc1)NC(=O)CN1CCOCC1)C(=O)N[C@@H](Cc1ccccc1)C(=O)N[C@@H](CC(C)C)C(=O)[C@@]1(C)CO1 [Carfilzomib] | 38.9
24 | CC(C)COc1ccc(CNC(=O)N(Cc2ccc(F)cc2)C2CCN(C)CC2)cc1 [Pimavanserin] + CC(C)C[C@H](NC(=O)[C@H](CCc1ccccc1)NC(=O)CN1CCOCC1)C(=O)N[C@@H](Cc1ccccc1)C(=O)N[C@@H](CC(C)C)C(=O)[C@@]1(C)CO1 [Carfilzomib] | 62.4
